Assay results: the supplement of paper PMC10338343
± gives the standard deviation.

Each sequence was assayed on MILI (PIWIL2) piRISC loaded with L1MC piRNA (26 nt) (assay: pre-steady-state target cleavage rate (min^-1); guide: L1MC piRNA 5'p-UAACUAAAUACUAUGCAAGCUGUAGG; MIWI and MILI are mouse PIWI proteins and EfPiwi is from a freshwater sponge; tags in brackets are library labels; higher = faster piRNA-guided slicing of the target). Details: auxiliary factor: 500 nM mouse GTSF1.
Method: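 Cleave-'n-Seq: a library of target RNAs (target site embedded in constant flanks, ACAGCATTCCGCGTTAGTGATATCCG... 5' flank; DNA-blocked outside the site) at 0.1 nM was incubated with 1 nM active mouse MILI or MIWI piRISC (synthetic 5'-monophosphorylated piRNA guide) with or without 500 nM mouse GTSF1 at 33 °C for 1 min to 16 h. Uncleaved targets were sequenced and normalised to non-target controls, and the pooled three trials were fitted to a burst-and-steady-state model to give the pre-steady-state cleavage rate (min^-1; k3 is constrained to at most 1e-4). Sequence is the target site only; target names encode pairing extent (gX:gY) and contiguous / 1-mismatch / 2-mismatch / bulge geometry. Fits with R² ≤ 0 are excluded.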

Sequence | pre-steady-state target cleavage rate
UCCUGGAUGUCCAUGGAUAGUAUUUAGUUA | 0.0252 ± 0.0073
UCCUCCUACAGCUUGGUAAGUAUUUAGAAA | 0.0543 ± 0.013
UCCUCCUUCAGCUUGCAUAGUAUUAAGUUA | 0.155 ± 0.022
UCCUGGAUCAGCUUGCAAUAGUAUUUAGUUA | 0.00703 ± 0.0039
UCCUGGAUGAGCUAGCAUAGUUUUUAGUUA | 0.0185 ± 0.0066
UCCUGCUACAGCUUGCAUAGUUUUAGUUA | 0.0113 ± 0.0045
UCCUGGUACAGGUUGGAUAGUAUUUAGUUA | 0.303 ± 0.043
UCCUGGAUGUCGAAGCAUAGUACUUUAGUUA | 0.00532 ± 0.0027
UCCUGGAACAGCUUUGCAUAGUAUUUAGUUA | 0.248 ± 0.016
UCCUGGAACAGCUUGCAUAGAAUAUAGUUA | 0.0426 ± 0.011
UCCUGGUACAGCUUGCAUAAUAUUUAGUUA | 0.338 ± 0.068
UCCUGGAUCAGGUUGCAUUGUAUUUAGUUA | 0.115 ± 0.0091
UCCUGGUACAGCCUGCAUAGUAUUUAGUUA | 0.186 ± 0.024
UCCUGGUACAGCUUGCAUUCUAUUUAGUUA | 0.0335 ± 0.018
UCCUCCUACACGAUGCAUAGUAUUUACAAA | 0.122 ± 0.021
UCCUGGUUCAGCUUCCAUAGUAUUUAGUUA | 0.0301 ± 0.012
UCCUGGAAGAGCUUGCAUAGUAUUUAGUAA | 0.201 ± 0.014
UCCUGCUACAGCUUGCAUAGAAUUUAGUUA | 0.0612 ± 0.014
UCCUGCUACAGCUUGCAUAGUUUUUAGUAA | 0.0393 ± 0.011
UCCUGGUACACCUUGCAUAGUUUUUAGUUA | 0.0288 ± 0.011
UCCUGGAUGUGCUUGCAUAGUAUGUAGUUA | 0.134 ± 0.026
UCCUGGAACAGCUUGCAUAGAUAUUAGUUA | 0.0112 ± 0.0053
UCCUCCUUCAGCUUGCAUAGUAUUUAGUUA | 0.297 ± 0.019
UCCUCGUACAGCUUGCAUACUAUUUAGUUA | 0.0786 ± 0.011
UCCUGGAACAGCUAGCAUAGUUUUUAGUUA | 0.0448 ± 0.0092
UCCUGGAACAGCUUGCAUAGUAUUUAGUAA | 0.247 ± 0.021

Same assay, conditions: auxiliary factor: none (no GTSF1)

Sequence | pre-steady-state target cleavage rate
UCCUGGAUGUCCAUGGAUAGUAUUUAGUUA | 0.00317 ± 0.0025
UCCUCCUUCAGCUUGCAUAGUAUUAAGUUA | 0.00246 ± 0.0023
UCCUGGAUGAGCUAGCAUAGUUUUUAGUUA | 0.00507 ± 0.0028
UCCUGGUACAGGUUGGAUAGUAUUUAGUUA | 0.00912 ± 0.0032
UCCUGGAUGUCGAAGCAUAGUACUUUAGUUA | 0.00317 ± 0.002
UCCUGGAACAGCUUUGCAUAGUAUUUAGUUA | 0.00711 ± 0.0027
UCCUGGUACAGCUUGCAUAAUAUUUAGUUA | 0.0064 ± 0.0032
UCCUGGAUCAGGUUGCAUUGUAUUUAGUUA | 0.00671 ± 0.0024
UCCUGGUACAGCCUGCAUAGUAUUUAGUUA | 0.0143 ± 0.004
UCCUGGAAGAGCUUGCAUAGUAUUUAGUAA | 0.00564 ± 0.0021
UCCUGGUACACCUUGCAUAGUUUUUAGUUA | 0.00381 ± 0.0034
UCCUCCUUCAGCUUGCAUAGUAUUUAGUUA | 0.0116 ± 0.0026
UCCUCGUACAGCUUGCAUACUAUUUAGUUA | 0.00274 ± 0.0022
UCCUGGAACAGCUAGCAUAGUUUUUAGUUA | 0.00311 ± 0.0024
UCCUGGAACAGCUUGCAUAGUAUUUAGUAA | 0.00459 ± 0.002
